AI-2 QS mod – Vibrio harveyi AI-2 quorum sensing modulation. activity change, % at 7.5 µM. 0.4% of 300,000 active. Vibrio harveyi JMH597 AI-2 luminescence/OD600 ratio, 9 h; active compounds read low; strain lacks LuxN and CqsS sensors; 0 = neutral-control median; in the data active means activity change below about -75%, passing the limit was not always enough;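 further: luminescence divided by OD600 gain over 9 h not by final OD600 alone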
ARNT TACC3 PPI – ARNT/TACC3 interaction disruption. Q9Y6A5. AlphaScreen His-ARNT PAS-B/GST-TACC3 binding, luminescence; TACC3 fragment carries E629A point mutation. inhibition, % at 9.99 µM. 0.66% of 390,000 active. AID 623870;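 active means mean inhibition of replicates at least 50% and at least half of replicates each reaching 50%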;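 further: 0% = complete ARNT plus TACC3 wells and 100% = ARNT alone without TACC3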
Rin1-Abl PPI inh – human Rin1-Abl interaction inhibition | inhibition, % at 7.35 µM | TR-FRET Rin1/Abl binding, biochemical | AID 588664 | P00519+Q13671 | 0.4% of 360,000 active; in the data active means inhibition above about 5%, passing the limit was not always enough
HGIII-sPLA2 inh – Inhibits HGIII-sPLA2 liposome hydrolysis, primary screen; Q9NZ20; QFRET BODIPY PC-A2 liposome hydrolysis, fluorescence; inhibition, % at 12.2 µM; 0.56% of 370,000 active;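 active means inhibition above mean plus 3 SD of compounds lying within the high and low control bounds, cut at about 19% in these data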;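 further: 0% = median of test compound wells and 100% = no enzyme DMSO wells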
* hit, by the source's call; ? = inconclusive; / = no result shown; + = active, no number. An excerpt weighted towards active compounds, which were near 1.5% of everything screened.

SMILES	AI-2 QS mod	ARNT TACC3 PPI	Rin1-Abl PPI inh	HGIII-sPLA2 inh
CCOc1ncccc1C(=O)OCC(=O)Nc1nnc(-c2ccccc2)o1	-0.1	53.7*	1.4	6.5
CO[C@H]1CN(C)C(=O)c2cc(NC(=O)C3CC3)ccc2OC[C@@H](C)N(Cc2ccc(F)cc2)C[C@H]1C	/	-10.7	/	/
C[C@H]1CN([C@@H](C)CO)C(=O)Cc2cc(NS(=O)(=O)c3ccccc3)ccc2O[C@H]1CN(C)S(=O)(=O)c1ccc(F)cc1	/	2.1	/	/
Cc1cccc(NC(=O)NNC(=O)c2ccc3ccccc3c2)c1	2.4	16.2	-1.8	0.1
CN1CCN(CC(=O)Nc2ccccc2[N+](=O)[O-])CC1	10.4	-2.0	0.9	-2.5
O=C(CSc1ccc2nnc(-c3ccccc3)n2n1)NCc1ccco1	10.4	0.8	-4.7	4.1
COc1cccc(S(=O)(=O)N[C@H]2CC[C@H](CCn3cc(-c4ccccc4OC)nn3)O[C@@H]2CO)c1	/	6.0	/	/
CCCc1ccc(Oc2cn[nH]c2-c2ccc(O)c(C)c2O)cc1	-93.7*	6.4	1.0	-43.9
CCOc1ccc(N=Nc2ccc(O)c3ncccc23)cc1	28.8	5.2	1.7	-1.9
CC(Nc1ccc2ccccc2c1)C(=O)N/N=C/c1ccncc1 (stereo not drawn)	/	+	4.9	3.1
CCOCCOc1cc(NCc2ccccc2)c2ncn(C(C)C)c2c1	/	19.5*	3.6	-4.1
CN(Cc1ccccc1C#N)S(=O)(=O)c1cccs1	20.9	-2.9	1.5	0.2
O=C(COC(=O)c1cc(-c2cccs2)nc2ccccc12)NC1CCS(=O)(=O)C1 (stereo not drawn)	2.0	48.7*	-4.4	-17.1
C[C@@H]1CN([C@@H](C)CO)C(=O)c2cc(-c3ccccc3)cnc2O[C@@H]1CN(C)C(=O)c1ccccn1	/	25.3	/	/
Brc1csc(C=Nc2ccc3c(c2)OCCOCCOCCOCCO3)c1	18.2	0.5	1.5	14.4
CC=Cc1ccc2n(c1=O)C[C@@H]1[C@@H](CO)[C@H](C(=O)NCC)[C@H]2N1Cc1ccccc1 (mixture of isomers)	/	4.7	/	/
Cc1[nH]c2ccccc2c1/C=N/Nc1nc2ccccc2[nH]1	15.3	45.4*	-0.4	-11.8
Cc1cc(Cl)n2c(nc3cc(F)c(F)cc32)c1C#N	-96.0*	1.9	0.5	-6.7
C/C(=N\NC(=O)c1ccccc1-n1cccc1)c1ccccn1	/	/	-3.3	-21.5
Cc1cc(N)n(-c2ncnc3scc(-c4ccc(Cl)cc4)c23)n1	7.3	-5.6	-1.9	0.4
COc1cc(OC)cc(C(=O)NC(=S)N2CCCCC2c2cccnc2)c1 (stereo not drawn)	3.2	10.3	3.2	9.2
COCCN1C=C2C(=O)C(C)(OC(=O)CCc3ccccc3)C(=O)C=C2C=C1c1ccc(C#N)cc1 (stereo not drawn)	-3.7	+	1.4	2.6
CCCC(=O)Nc1ccc2c(c1)OC[C@H](C)N(Cc1ccccn1)C[C@@H](C)[C@H](OC)CN(C)C2=O	/	6.1	/	/
O=c1[nH]nc(SCCS(=O)(=O)c2ccc(F)cc2)n1-c1ccccc1	21.3	/	-0.8	2.8
O=C(C[C@H]1CC[C@@H]2[C@H](COC[C@@H](O)CN2S(=O)(=O)c2ccc(F)cc2)O1)N[C@H]1CCN(Cc2ccccc2)C1	/	7.4	/	/
SMILES	AI-2 QS mod	ARNT TACC3 PPI	Rin1-Abl PPI inh	HGIII-sPLA2 inh
O=C(O)CCCCCNS(=O)(=O)c1cccc2c1C(=O)c1ccccc1C2=O	5.7	57.7*	-1.9	1.2
CC(C)C#Cc1cnc2c(c1)C(=O)N([C@H](C)CO)C[C@@H](C)[C@H](CN(C)Cc1ccc3c(c1)OCO3)O2	/	3.4	/	/
S=c1[nH]nc(-c2ccccn2)n1/N=C/c1c(Cl)cccc1Cl	12.3	79.3*	1.5	-2.8
O=C(NC(=S)Nc1ccccc1N1CCCC1)c1ccccc1[N+](=O)[O-]	25.1	6.7	-2.0	4.5
C[C@H](CO)N1C[C@H](C)[C@@H](CN(C)C(=O)Nc2ccccc2)Oc2ccc(NS(=O)(=O)c3ccc(Cl)cc3)cc2CC1=O	/	-14.2	/	/
COc1ccccc1-c1cn(CC[C@@H]2CC[C@H](NC(=O)C3CC3)[C@H](CO)O2)nn1	/	-3.0	/	/
C[C@@H]1CCCCO[C@H](CN(C)C(=O)Nc2ccc3c(c2)OCO3)[C@H](C)CN([C@@H](C)CO)C(=O)c2cc(NC(=O)CCCN(C)C)ccc2O1	/	45.3*	/	/
CC(=NNC(=S)Nc1ccccc1)c1ccccn1	/	/	-6.4	20.8*
CN1c2ccc(-c3ccccc3)cc2[C@H]2[C@H](CCN2C(=O)Nc2ccccc2F)[C@H]1CO	/	9.8	/	/
COCCCNC(=O)c1cc2cc(Br)ccc2oc1=O	-7.3	0.9	-0.2	-1.2
Fc1cccc(/C=N/Nc2ccc3ccccc3n2)c1	18.4	-2.0	3.6	20.0*
Cc1ccc(CNC(=O)[C@H](C)NC(=O)C2CCN(C(=O)[C@@H](N)CC(C)C)CC2)cc1	-7.2	-1.1	0.3	19.5*
O=C(O)CNC(=O)CC1S/C(=N/N=C2/NC(=O)CS2)NC1=O (stereo not drawn)	8.5	57.8*	1.7	3.3
O=C(CN1CC(=O)Oc2ccccc21)OCC(=O)c1ccc(F)cc1	44.4	62.8*	-1.8	3.8
C/C(=N\NC(=O)CCCNc1ccc(C)cc1)c1ccccn1	24.3	47.8*	1.8	4.4
Cc1c(N=NC2=C(O)CCCC2=O)c(=O)n(-c2ccccc2)n1C	8.2	63.1*	4.8	-1.0
COc1ccc(Nc2nnc(-c3ccc(C(N)=O)cc3)c3ccccc23)cc1	6.6	50.9*	-0.6	-5.7
CCN1/C(=C/C(C)=C/c2sc3ccccc3[n+]2CC)Sc2ccccc21	-170.1*	37.5	-20.0	-13.0
NC(=O)NC(=O)CC1S/C(=N/N=C2\CSC(=O)N2)NC1=O (stereo not drawn)	6.6	52.7*	0.9	0.5
CC(=O)CSc1ccc(S(=O)(=O)N2CCN(C)CC2)cn1	/	/	-1.8	8.7
CC(=NNC(=S)Nc1ccccc1Cl)c1ccccn1	/	87.4*	-1.7	12.8
CO[C@@H]1CN(C)C(=O)c2cc(NS(=O)(=O)c3cccc(C)c3)ccc2OC[C@@H](C)NC[C@H]1C	/	12.7*	/	/
COC(Cc1n[nH]c(=S)n1-c1ccc(Cl)cc1)OC	14.7	50.9*	2.3	-1.9
C[C@@H]1CCCCO[C@H](CN(C)C(=O)C2CCCCC2)[C@@H](C)CN([C@@H](C)CO)C(=O)c2cc(NC(=O)Cc3ccccc3)ccc2O1	/	-1.0	/	/
CCCC/C(C)=N/NC(=O)CN(c1ccc(Br)cc1)S(=O)(=O)c1ccccc1	26.4	-6.1	1.0	5.9
SMILES	AI-2 QS mod	ARNT TACC3 PPI	Rin1-Abl PPI inh	HGIII-sPLA2 inh
CCCCC(=O)N1C/C=C\[C@H](c2ccc(OC)cc2)N(Cc2ccc(F)cc2)C(=O)[C@@H]1C	15.3	8.3*	4.7	-3.1
CN(C)c1ccc(NC2=C(Cl)C(=O)c3ccccc3C2=O)cc1	?	52.8*	-3.3	15.5
Cc1ccc(NC(=O)c2cc(S(=O)(=O)Nc3ccc(C)cc3)cs2)cc1	-79.4*	-3.8	0.1	-67.4
COc1ccccc1OCC(=O)N/N=C/c1cccc2cccnc12	37.5	77.9*	-5.2	0.7
Cc1ccc(-c2ccc3c(c2)O[C@H](CN(C)C(=O)C2CC2)[C@H](C)CN([C@H](C)CO)S3(=O)=O)cc1	/	-1.8	/	/
COc1ccc(C#Cc2cnc3c(c2)C(=O)N([C@H](C)CO)C[C@H](C)[C@H](CN(C)C(=O)Nc2cccc4ccccc24)O3)cc1OC	/	-0.6	/	/
C/C(=N\NC(=O)CC#N)c1cc2ccccc2oc1=O	17.9	20.6*	-0.7	-11.0
Cc1ccc(C(=O)N/C(=C\c2ccc(-c3ccccc3[N+](=O)[O-])o2)C(=O)NCCCN(C)C)cc1	-3.5	/	-3.1	-8.1
C/C(=N\NC(=O)c1cc2ccccc2cc1O)c1ccccn1	90.5	69.2*	-4.0	12.5

Compound activity (PubChem BioAssay)
